High-throughput results (PubChem BioAssay)
Most compounds without a hit are left out; they make up all but 14% or so of the library.
Sm TGR block: qHTS Assay for the Inhibitors of Schistosoma Mansoni Peroxiredoxins. Schistosoma mansoni thioredoxin glutathione reductase (TGR), Q962Y6. purified TGR, DTNB reduction, TNB absorbance 405 nm. Potency, µM (highest dose often 114 µM), usual class: inhibitors. 360,000 compounds, 3% hits. AID 485364, 2010; further: nearly all actives have a fitted effect of over 60% in size
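First, TGR (20 nM dispensed) and NADPH were mixed with compound. Second, a 15 min room-temperature incubation followed. Third, further NADPH and then DTNB were added to start the reaction. Finally, TNB absorbance was monitored kinetically.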
Pf growth 96h: Primary qHTS for delayed death inhibitors of the malarial parasite plastid, 96 hour incubation; 320,000 compounds, 6.9% hits; Potency, µM (doses to about 28.7 µM), actives largely listed as inhibitors; P. falciparum luciferase reporter growth, 96 h
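Cell-based qHTS: luciferase-tagged P. falciparum in erythrocytes (2% hematocrit, 0.05% parasitemia final) incubated with compounds for 96 hours, 37 C, 5% CO2; luciferase detection reagent then added and luminescence measured.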
FBPA Giardia inh: qHTS Assay for Inhibitors of Fructose-1,6-bisphosphate Aldolase from Giardia Lamblia | A8B2U2 | purified Giardia FBPA | Potency, µM (doses to about 59.6 µM), usual class: inhibitors | 290,000 compounds, 0.71% hits | AID 2451, 2010; further: nearly all actives have a fitted effect of over 55% in size
Target sequence (A8B2U2 whole entry, looked up): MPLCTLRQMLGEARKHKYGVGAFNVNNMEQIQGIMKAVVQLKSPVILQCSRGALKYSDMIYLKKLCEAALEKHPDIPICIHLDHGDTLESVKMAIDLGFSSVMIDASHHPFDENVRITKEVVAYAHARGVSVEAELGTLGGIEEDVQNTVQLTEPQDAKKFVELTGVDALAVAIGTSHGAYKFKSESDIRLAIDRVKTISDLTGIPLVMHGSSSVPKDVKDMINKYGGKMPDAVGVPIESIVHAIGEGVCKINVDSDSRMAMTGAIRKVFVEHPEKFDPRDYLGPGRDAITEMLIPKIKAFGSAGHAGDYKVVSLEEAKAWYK
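Giardia FBPA (40 nM reagent) was preincubated 10 min at RT with compound (up to 57.5 uM final), then substrate plus GAPDH/TPI/NAD/arsenate coupling system with diaphorase/resazurin was added; resorufin fluorescence (525/598 nm) was read after 20 min.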
HCMV inh: qHTS Assay for inhibitors of the human cytomegalovirus (HCMV); AID 1259415, 2018; HFF cells, HCMV-luciferase reporter, 72 h; hits give low values; 410,000 compounds, 4.5% hits; activity change, negative = inhibition, % at 57.5 µM; in the data active means activity change below about -60%; inconclusive means no clear call, values can overlap the other calls; inactive means above about -39%
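Two-dose cell screen: HFF monolayers treated with compounds and infected with luciferase-expressing HCMV at 1 PFU/cell, 72 h at 37C, then lysed for luciferase measurement.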
Pf growth 48h: Primary qHTS for delayed death inhibitors of the malarial parasite plastid, 48 hour incubation; P. falciparum luciferase growth in erythrocytes, 48 h; Potency, µM (series often up to 28.7 µM), actives largely listed as inhibitors; 310,000 compounds, 5.9% hits; AID 504832, 2011
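Compounds are pin-transferred into medium, infected erythrocytes (2% hematocrit, 0.1% parasitemia final) are added, and plates sit one parasite generation at 37 C in 5% CO2. Detection reagent is then added and luminescence measured.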
Of the large screens only hits and unclear results are named; the others gave an inactive call. Unless noted, the call rests on the fitted dose curve; in most records, active means well fitted curve in the direction sought with a large enough effect; inconclusive means small, poorly fitted or top-dose-only effect, or another doubt; inactive means no such curve, though single readings can be large; an effect the other way counts as inactive or inconclusive.

CN(CC(=O)Nc1cccc(F)c1)C(=O)c1ccccc1Sc1ccccc1C#N	Pf growth 96h inconclusive (no result: FBPA Giardia inh)
O=C(CSC1=NCCS1)Nc1nc2ccccc2s1	HCMV inh -68
CC(=O)c1ccc(N2CCN(S(=O)(=O)c3ccccc3)CC2)c(F)c1	Pf growth 96h inconclusive
Cc1oc(-c2ccccc2F)nc1CSCC(=O)NCc1ccccc1	none (no result: Pf growth 96h, FBPA Giardia inh, Pf growth 48h)
O=C(/C=C/c1ccc(Cl)cc1)N1CCOCC1	none
CC(C)(C)c1ccc(O)c(N=Cc2cc(Br)ccc2O)c1	Pf growth 48h 10µM
COc1ccc2sc(NC(=O)NC(=O)c3c(Cl)cccc3Cl)nc2c1	Pf growth 96h 8.3µM, Pf growth 48h 10µM
CC(c1cc2ccccc2s1)N(O)C(N)=O (centres undefined)	Pf growth 96h 0.38µM (no result: HCMV inh)
CC(=O)Oc1ccc(C(=O)[C@H]2[C@H]3C(=O)N(c4ccc(C)cc4)C(=O)[C@H]3[C@@H]3C=CC=NN32)cc1	Sm TGR block inconclusive, FBPA Giardia inh inconclusive
CCN1C(=O)C(O)(CC(=O)/C=C/C=C/c2ccccc2)c2ccccc21 (centres undefined)	Pf growth 96h inconclusive, Pf growth 48h inconclusive
COc1cc(/C=N/NC(=O)C2c3ccccc3Oc3ccccc32)ccc1O	Pf growth 96h 13.1µM, Pf growth 48h inconclusive
CSc1nc(-c2ccccc2)nn1C(=O)c1ccc(Cl)cc1	Pf growth 96h inconclusive
COc1ccccc1N1C(=O)CC(N2CCN(c3ccc(F)cc3)CC2)C1=O (centres undefined)	Sm TGR block 45µM
COc1ccc(NC(=O)c2cc(S(=O)(=O)NCCC3=CCCCC3)ccc2F)cc1	HCMV inh -80 (no result: Pf growth 96h, FBPA Giardia inh, Pf growth 48h)
CCc1nn2c(=O)cc(COC(=O)c3cccc(NC(=O)COc4ccccc4F)c3)nc2s1	none (no result: Pf growth 96h, FBPA Giardia inh, Pf growth 48h)
O=C(NCCc1ccccc1)c1ccc(NC(=O)C2CC2)cc1	none (no result: Sm TGR block, Pf growth 96h, FBPA Giardia inh, Pf growth 48h)
CN(C)CC[C@@](O)(c1ccccc1)c1ccccc1Cl	Pf growth 96h 11µM, Pf growth 48h inconclusive (no result: Sm TGR block, FBPA Giardia inh, HCMV inh)
COC(=O)C1=C(C)NC(C)=C(C(=O)OCCCN2CCC(c3ccccc3)(c3ccccc3)CC2)[C@H]1c1cccc([N+](=O)[O-])c1	none (no result: Sm TGR block, Pf growth 96h, HCMV inh, Pf growth 48h)
COc1ccc(C(=O)Nc2ccc(CN3CCOCC3)cc2)cc1Br	Sm TGR block inconclusive
CCOC(=O)c1c(-c2ccc(C)o2)csc1NC(=S)NC(=O)c1cccs1	Pf growth 96h inconclusive, HCMV inh inconclusive, Pf growth 48h inconclusive
CC(C)Oc1ccc(CNC(=O)C2CCCN(S(=O)(=O)N3CCOCC3)C2)cc1 (centres undefined)	none
Cc1cccc(OCCSCc2nc3ccccc3[nH]2)c1	Pf growth 96h inconclusive, Pf growth 48h inconclusive (no result: FBPA Giardia inh)
COc1cccc(OCC(O)CN2CCC(CN3C(=O)c4cccc5cccc(c45)C3=O)CC2)c1 (centres undefined)	Pf growth 96h inconclusive, HCMV inh -65.3, Pf growth 48h inconclusive
Cc1ccc(Cn2c(C)c(C(=O)NCc3ccc4c(c3)OCO4)sc2=O)cc1	none (no result: Sm TGR block, Pf growth 96h, FBPA Giardia inh, Pf growth 48h)
OC(CN1CCCCC1)Cn1c2ccccc2c2ccccc21 (centres undefined)	Pf growth 48h inconclusive
NCCCC(O)(P(=O)(O)O)P(=O)(O)O	none (no result: Sm TGR block, HCMV inh)
CC(=O)c1ccc(Nc2cc(C)nc3ccc(C)cc23)cc1	Pf growth 48h 3.7µM
COc1cc(/C=N/N=C(N)N)ccc1OCc1ccccc1Cl	HCMV inh -100, Pf growth 48h 2.6µM
COP(=O)(OC)C(NC(=O)Nc1ccccc1)c1ccccc1 (centres undefined)	none
O=[N+]([O-])c1ccc(COc2ccc(CN3CCCCC3)cc2)cc1	none (no result: Sm TGR block, Pf growth 96h, FBPA Giardia inh, Pf growth 48h)
CCCCNS(=O)(=O)c1ccc(NC(=O)C(Sc2ccccc2)c2ccccc2)cc1 (centres undefined)	Pf growth 96h inconclusive, HCMV inh -69, Pf growth 48h 10µM
CCC(C)(C)NC(=O)CN(C(=O)CNS(=O)(=O)c1ccc(C)cc1)c1ccc2c(c1)OCCO2	Pf growth 48h 6.6µM (no result: Pf growth 96h)
COC(=O)c1ccccc1NC(=O)Cn1c(=O)n(CCC(=O)NC2CCN(Cc3ccccc3)CC2)c(=O)c2ccccc21	Pf growth 96h 9.28µM
COC1(OC)N=C(N)C2(C#N)C(c3ccc(F)cc3)C12C#N (centres undefined)	FBPA Giardia inh inconclusive
COc1ccc(-c2ccc(CN3C(CC(C)C)C(=O)N(Cc4cn(CCC5OCCO5)nn4)CCS3(=O)=O)cc2)cc1OC (centres undefined)	HCMV inh -62 (no result: Sm TGR block, Pf growth 96h, FBPA Giardia inh, Pf growth 48h)
COc1ccc(-c2cc(C(=O)N3CCCCCC3)c3ccccc3n2)cc1	Pf growth 96h 3.29µM, Pf growth 48h 9.28µM (no result: FBPA Giardia inh)
Cc1nc(NCCC(C)C)c2nnn(Cc3ccccc3)c2n1	none
Cc1cc(C(=O)Nc2c(F)cc(F)cc2Br)cs1	Pf growth 96h 14.7µM, HCMV inh inconclusive (no result: FBPA Giardia inh)
C=CCn1c(Cc2ccccc2)n[nH]c1=S	FBPA Giardia inh inconclusive
CC(C)NC(=S)NC(=O)c1ccc(-c2ccccc2)cc1	Sm TGR block inconclusive, HCMV inh -81, Pf growth 48h inconclusive
Cc1ccc(S(=O)(=O)N/N=C\c2ccc(C)o2)cc1	Sm TGR block 35.5µM
COc1ccc2c(c1)C(NC(C)=O)CCc1cc(OC)c(OC)c(OC)c1-2 (centres undefined)	HCMV inh -67.1 (no result: Sm TGR block, Pf growth 96h, FBPA Giardia inh, Pf growth 48h)
O=C(Nc1ccc(O)cc1)c1ccc2c(c1)C(=O)N(N1C(=O)c3ccccc3C1=O)C2=O	Pf growth 96h inconclusive (no result: FBPA Giardia inh)
O=C(NCCCc1ccccc1)c1cccc(Br)c1	none (no result: Sm TGR block, Pf growth 96h, FBPA Giardia inh, Pf growth 48h)
CCOc1cc(-c2cc(-c3ccc(N)cc3)nc(N)c2C#N)ccc1O	Pf growth 48h 11.7µM
Cc1nc(N2CCCCCC2)c2ccccc2n1	Pf growth 96h inconclusive, FBPA Giardia inh inconclusive, HCMV inh inconclusive
CCOC(=O)C(C)Oc1cccc2c(=O)n(CC(=O)NCCc3ccccc3)ccc12 (centres undefined)	Pf growth 48h inconclusive
CCOC(=O)c1c(C)oc2c1c(C=NCc1ccccn1)c(O)c1ccccc12	Sm TGR block inconclusive, Pf growth 96h inconclusive, FBPA Giardia inh inconclusive, Pf growth 48h 2.1µM
O=C(CSc1n[nH]c(-c2ccccn2)n1)Nc1ccc(Cl)cc1	FBPA Giardia inh inconclusive, HCMV inh -96, Pf growth 48h inconclusive
O=C(/C=C/Nc1ccccc1)c1ccccc1	Pf growth 96h 7.38µM (no result: Pf growth 48h)
